Measured values taken from PubChem BioAssay (EPA / NIEHS).
Values joined by “and” are separate entries in the source; they are usually repeats but may differ in a detail not shown here. Identical values can stand only once. Records with an inconclusive call do not appear. Some structures have more than one record in an assay (separate samples or runs), and their calls can disagree. Active and inactive are the calls of the source. The calls were made as follows: active = hit-call score of the fitted dose curve at least 0.9, where 1 is the maximum; inconclusive = response in the unintended direction; inactive = score below 0.9.

How the values were obtained:
[1] = ATG_XTT_Cytotoxicity: Cytotoxicity Assessment in the Attagene TRANS-FACTORIAL HepG2 Assay (AID 2283584)
Outline: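 Transfect HepG2 with GAL4-UAS reporter units, dose compound, incubate 24 h, then measure viable cell number by XTT. Fit concentration response against DMSO baseline.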

[2] = TOX21_p53_BLA_p2_viability: Viability Assessment in the Tox21 HCT-116 p53 Agonism Beta-lactamase Assay, Phase 2 (AID 2283591);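 also: actives lower the ATP signal meaning cytotoxicity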
Outline: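 HCT-116 p53-bla cells (4000/well) rested 5 h at 37C, then received compounds in DMSO (217-fold dilution) for 16 h at 37C, 5% CO2. After the CCF4 read, CellTiter-Glo was added; ATP luminescence was read after 30 min at room temperature.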

[3] = molecular target: Cellular tumor antigen p53 (Homo sapiens) (UniProt P04637); test: TOX21_p53_BLA_p2_ratio: Tox21 HCT-116 p53 Agonism Beta-lactamase Assay, Ratio, Phase 2 (AID 2283592)
Outline: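 An inducible beta-lactamase reporter in HCT116 cells signals p53 pathway activation. After 16 h chemical exposure at 37C, cells load CCF4-AM substrate for 2 h at room temperature; activity is the cleaved/uncleaved emission ratio relative to DMSO.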

[4] = TOX21_p53_BLA_p3_viability: Viability Assessment in the Tox21 HCT-116 p53 Agonism Beta-lactamase Assay, Phase 3 (AID 2283593);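 also: cells exposed to compound for 16 h before reading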
Outline: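 HCT-116 cells (4000/well) rested 5 h at 37C, then got DMSO compounds by pin tool (217-fold dilution) for 16 h at 37C, 5% CO2. After the bla read, CellTiter-Glo was added and luminescence read at 30 min, room temperature.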

[5] = molecular target: Cellular tumor antigen p53 (Homo sapiens) (UniProt P04637); test: TOX21_p53_BLA_p3_ratio: Tox21 HCT-116 p53 Agonism Beta-lactamase Assay, Ratio, Phase 3 (AID 2283596)
Outline: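 HCT116 p53-bla cells (4000/well) given compound in DMSO (217-fold dilution) after 5 h, incubated 16 h at 37C. CCF4-AM substrate 2 h at room temperature; 460/530 nm emission ratio, gain fitted against DMSO.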

[6] = molecular target: Cellular tumor antigen p53 (Homo sapiens) (UniProt P04637); test: TOX21_p53_BLA_p5_ratio: Tox21 HCT-116 p53 Agonism Beta-lactamase Assay, Ratio, Phase 5 (AID 2283599)
Outline: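 HCT-116 cells carrying a p53-inducible beta-lactamase reporter were seeded at 4000 cells/well and dosed after 5 h with compound in DMSO (217-fold dilution). After 16 h at 37C, CCF4-AM substrate was added for 2 h, and the 460/530 nm emission ratio was scored as gain-of-signal versus DMSO.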

[7] = molecular target: Cellular tumor antigen p53 (Homo sapiens) (UniProt P04637); test: TOX21_p53_BLA_p4_ratio: Tox21 HCT-116 p53 Agonism Beta-lactamase Assay, Ratio, Phase 4 (AID 2283601)
Outline: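 HCT116 cells carrying an inducible beta-lactamase reporter were plated at 4000 cells/well, rested 5 h, then exposed to compounds in DMSO (217-fold dilution) for 16 h at 37C. CCF4-AM substrate was loaded 2 h at room temperature; 460/530 nm emission ratio scored gain-of-signal versus DMSO.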

[8] = TOX21_p53_BLA_p5_viability: Viability Assessment in the Tox21 HCT-116 p53 Agonism Beta-lactamase Assay, Phase 5 (AID 2283600)
Outline: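 Counter-readout for cytotoxicity: ATP-dependent luminescence from CellTiter-Glo, read in the beta-lactamase wells after 30 min at RT, following a 16 h compound exposure at 37C.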

[9] = TOX21_p53_BLA_p4_viability: Viability Assessment in the Tox21 HCT-116 p53 Agonism Beta-lactamase Assay, Phase 4 (AID 2283597);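 also: hits lower the luminescence signal meaning cytotoxicity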
Outline: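 Compound exposure of HCT116 cells lasts 16 h at 37C, 5% CO2, with DMSO stocks diluted 217-fold. Cellular ATP is then quantified by CellTiter-Glo luminescence after 30 min at room temperature.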

Measured: AC50

Sequence of Cellular tumor antigen p53 (Homo sapiens) (P04637 whole entry, looked up): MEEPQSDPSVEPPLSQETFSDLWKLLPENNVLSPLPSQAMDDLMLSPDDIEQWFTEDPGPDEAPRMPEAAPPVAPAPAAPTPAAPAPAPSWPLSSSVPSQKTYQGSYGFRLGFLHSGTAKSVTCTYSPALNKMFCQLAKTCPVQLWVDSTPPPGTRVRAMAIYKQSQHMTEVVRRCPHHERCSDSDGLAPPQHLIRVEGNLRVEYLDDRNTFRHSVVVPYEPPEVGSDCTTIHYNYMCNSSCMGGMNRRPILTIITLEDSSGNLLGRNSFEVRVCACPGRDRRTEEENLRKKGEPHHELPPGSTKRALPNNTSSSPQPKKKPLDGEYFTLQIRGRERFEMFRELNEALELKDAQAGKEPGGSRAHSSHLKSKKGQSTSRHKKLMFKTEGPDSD

CCCCOCCOC(C)=O
inactive: [1] | [2] | [3] | [4] | [5] | [6]

CNC(=O)O/N=C/C(C)(C)S(C)=O (stereo not drawn)
inactive: [1] | [2] | [3] | [5] | [6] | [7]

CCCCC(CC)CO[N+](=O)[O-] (stereo not drawn)
inactive: [1] | [2] | [3] | [5]

CC(C)OC(=O)Nc1ccccc1
inactive: [1] | [2] | [3] | [4] | [5] | [6] | [7]

CCCCCCCCCl
inactive: [1] | [2] | [3] | [4] | [5] | [6] | [8]

CCOC(=O)/C=C(C)/C=C/C[C@@H](C)CCCC(C)C
active: [4] 58.3 µM
inactive: [1] | [2] | [3] | [5] | [6] | [8]

COc1ccc(C(O)(c2cncnc2)C2CC2)cc1 (stereo not drawn)
inactive: [5] | [8]

O=[N+]([O-])c1ccc2c3c(cccc13)CC2
inactive: [1] | [3] | [4] | [5] | [6] | [7]

NC(=O)CF
inactive: [2] | [3] | [5]

Cl/C=C/Cl
inactive: [1] | [3] | [4] | [5] | [8]

Nc1ccc(N=Nc2ccc(-c3ccc(N=Nc4c(S(=O)(=O)O)cc5cc(S(=O)(=O)O)c(N=Nc6ccccc6)c(O)c5c4N)cc3)cc2)c(N)c1
inactive: [3] | [4] | [5] | [9] | [6] | [7]

ClCCBr
inactive: [2] | [3] | [4] | [5] | [9] | [6] | [8] | [7]

COP(=S)(OC)Oc1c(Cl)cc(C)cc1Cl
inactive: [2] | [3] | [5] | [6] | [7]

CCOP(=O)(CN(CCO)CCO)OCC
inactive: [1] | [3] | [4] | [9]

COP(=S)(OC)Oc1cc(Cl)c(Cl)cc1Cl
inactive: [2] | [3] | [4] | [5] | [6] | [8]

COP(=S)(OC)Oc1ccc(Sc2ccc(OP(=S)(OC)OC)cc2)cc1
inactive: [2] | [3] | [4] | [5] | [9] | [6] | [8] | [7]

CCCCCCCCCCCCCCCC[n+]1ccccc1
inactive: [2] | [4] | [5] | [8]
active: [2] 48.8 µM and 69.6 µM | [4] 45.6 µM and 81 µM and 46.1 µM | [5] 36.1 µM and 53.2 µM | [9] 66.5 µM [middle of 4 runs] | [6] 71.7 µM [middle of 4 runs] | [8] 62.7 µM and 84.3 µM and 80.2 µM | [7] 67.7 µM [middle of 4 runs]

COc1ccccc1OC
inactive: [1] | [3] | [4] | [5] | [9] | [6] | [7]

CC(=O)C(Cl)C(=O)N(C)C (stereo not drawn)
inactive: [1] | [3] | [5] | [9] | [6] | [8] | [7]

O=C(Cc1ccccc1)c1ccccc1
inactive: [2] | [3] | [5] | [6]

c1ccc(N=NNc2ccccc2)cc1
inactive: [2] | [3] | [4] | [5] | [9] | [6] | [8] | [7]

COc1cc(OC)nc(NC(=O)NS(=O)(=O)c2ncccc2C(=O)N(C)C)n1
inactive: [3] | [5] | [9] | [6] | [8]

CCOP(OCC)OCC
inactive: [3] | [4] | [5] | [6] | [7]

c1cc[c]([Hg][c]2ccccc2)cc1
active: [3] 15.2 µM | [9] 79.3 µM
inactive: [2] | [5] | [6]

CC(C)OC(=S)S
inactive: [2] | [3] | [5] | [6] | [8]

Nc1cccc2ccccc12
inactive: [1] | [2] | [5] | [6]

COC(=O)Cc1ccccc1
inactive: [1] | [5] | [7]

NN=C(N)N
inactive: [3] | [5] | [6] | [7]

O=C(NCO)NCO
inactive: [1] | [5] | [8] | [7]

P.[In]
inactive: [2] | [4] | [5] | [9] | [6] | [8] | [7]

COP(=S)(OC)Oc1cc(Cl)c(Br)cc1Cl
inactive: [2] | [4] | [6]
active: [3] 70.1 µM | [5] 46.8 µM | [7] 79.6 µM

CC(C)c1ccc(CO)cc1
inactive: [2] | [3] | [4] | [5] | [6] | [8] | [7]

C=C(C)C#N
inactive: [1] | [3] | [4] | [5] | [6] | [8] | [7]

ClCc1cccnc1
inactive: [2] | [3] | [5] | [6] | [8]

O=C(OC1CCCCC1)c1ccccc1C(=O)OC1CCCCC1
inactive: [2] | [3] | [4] | [9] | [6] | [8]

CCOC(=O)CP(=O)(OCC)OCC
inactive: [1] | [3] | [4] | [5] | [7]

CC(C#N)CCC#N (stereo not drawn)
inactive: [1] | [2] | [4] | [5] | [6] | [8] | [7]

N#CN=C(N)N
inactive: [2] | [3] | [5] | [9] | [6] | [8] | [7]

CCCCP(CCCC)CCCC
inactive: [2] | [3] | [4] | [5] | [9] | [8]

[O-][Cl+2]([O-])O
inactive: [1] | [3] | [4] | [5] | [9] | [6] | [8] | [7]

OCc1ccco1
inactive: [1] | [3] | [4] | [5] | [8]

NNC(=S)NN
inactive: [2] | [3] | [4] | [5] | [9] | [6] | [7]

CCC[CH2][Sn]([Cl])([Cl])[Cl]
inactive: [2] | [3] | [5] | [6] | [8] | [7]

OCC(O)CCl (stereo not drawn)
inactive: [3] | [4] | [5] | [9] | [6] | [8]

COP(=O)(OC)O/C(=C\Cl)c1cc(Cl)c(Cl)cc1Cl
inactive: [1] | [3] | [4] | [5] | [6] | [7]
